According to ChEMBL document CHEMBL4513146, “CO-ADD screening of Karazin Kharkiv National University (Ukraine) compounds”:
Potency and affinity values are given separately.

Legend:
Staphylococcus aureus = settings: Concentration 32 ug.mL-1;; ASSAY_TEST Inhibition of Bacterial Growth; detection method Absorption (OD600); MEDIA CAMHB; plate type 384well; NBS; CORNING #3640; time 18 hr
Escherichia coli = settings: Concentration 32 ug.mL-1;; ASSAY_TEST Inhibition of Bacterial Growth; detection method Absorption (OD600); MEDIA CAMHB; plate type 384well; NBS; CORNING #3640; time 18 hr

| Compound | Inhibition (Staphylococcus aureus) [%] | Inhibition (Escherichia coli) [%] |
| --- | --- | --- |
| CCCCOc1ccc(-c2cc3c4nnc(SCC(=O)NCc5ccc(C)cc5)n4ccn3n2)cc1 | 2.78 | -5.47 |
| COc1ccc(-c2cc3c4nn(CC(=O)Nc5ccc(OC)c(OC)c5)c(=O)n4ccn3n2)cc1 | 2.65 | 2.66 |
| Cc1ccc(Cl)cc1NC(=O)Cn1nc2c3c4c(sc3ncn2c1=O)CCCCC4 | 5.6 | -1.7 |
| COc1cccc(CN(c2ccc(F)c(F)c2)S(=O)(=O)c2cccn3c(C)nnc23)c1 | 17.08 | 2.94 |
| O=C(Cn1nc2c(Oc3ccc(Cl)cc3)nccn2c1=O)Nc1ccc2c(c1)OCO2 | 6.57 | -7 |
| COc1ccc(NC(=O)Cn2nc3ccc(-c4ccc(C)c(C)c4)nn3c2=O)cc1OC | 11.61 | -6.17 |
| COc1ccc(-n2ccn3c(=O)n(Cc4ccccc4Cl)nc3c2=O)cc1Cl | 3.32 | 3.28 |
| CCCCOc1ccc(-c2cc3c4nnc(SCC(=O)Nc5cc(C)ccc5C)n4ccn3n2)cc1 | -14.19 | -10.44 |
| COc1ccc(C(C)NC(=O)CCc2nnc3ccc(-c4ccc(C)c(C)c4)nn23)cc1OC (centres undefined) | 7.27 | -3.17 |
| CSc1cccc(NC(=O)Cn2c(=O)c3nnc(C)n3c3ccccc32)c1 | -2.91 | 2.47 |
| Cc1ccc(NC(=O)Cn2nc3ccc(SCc4ccc(Cl)cc4)nn3c2=O)cc1 | -0.24 | -6.34 |
| COc1ccc2[nH]cc(C(=O)CSc3nnc4c(=O)n(-c5ccc(F)cc5)ccn34)c2c1 | 14.61 | -2.83 |
